Where “and” joins values, the source holds several entries; their conditions need not be identical. Equal entries are not always repeated.
How the values were obtained:
[1] = molecular target: Ribosomal protein S6 kinase alpha-6 (Homo sapiens) (UniProt Q9UK32); details: at 1 µM;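 also: each value is a mean inhibition of RSK4 from a GSK PKIS panel screen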
[2] = molecular target: T1, Serine/threonine-protein kinase Sgk1 (Homo sapiens) (UniProt O00141); details: at 0.1 µM
T1 sequence (whole entry): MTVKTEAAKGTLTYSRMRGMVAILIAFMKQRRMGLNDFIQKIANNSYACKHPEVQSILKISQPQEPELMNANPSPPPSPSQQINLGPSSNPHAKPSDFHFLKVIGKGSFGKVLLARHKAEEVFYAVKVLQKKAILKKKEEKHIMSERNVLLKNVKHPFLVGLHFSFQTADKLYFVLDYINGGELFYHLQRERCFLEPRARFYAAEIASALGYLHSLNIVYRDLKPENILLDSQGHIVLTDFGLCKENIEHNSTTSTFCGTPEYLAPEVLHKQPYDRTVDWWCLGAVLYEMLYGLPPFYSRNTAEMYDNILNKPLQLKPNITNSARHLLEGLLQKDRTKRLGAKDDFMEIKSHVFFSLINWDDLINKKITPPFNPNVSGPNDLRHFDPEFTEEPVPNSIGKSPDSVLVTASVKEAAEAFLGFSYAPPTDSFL

[3] = molecular target: T1, Serine/threonine-protein kinase Sgk1 (Homo sapiens); details: at 1 µM
[4] = molecular target: T2, Serine/threonine-protein kinase Sgk2 (Homo sapiens) (UniProt Q9HBY8); details: at 0.1 µM
T2 sequence (whole entry): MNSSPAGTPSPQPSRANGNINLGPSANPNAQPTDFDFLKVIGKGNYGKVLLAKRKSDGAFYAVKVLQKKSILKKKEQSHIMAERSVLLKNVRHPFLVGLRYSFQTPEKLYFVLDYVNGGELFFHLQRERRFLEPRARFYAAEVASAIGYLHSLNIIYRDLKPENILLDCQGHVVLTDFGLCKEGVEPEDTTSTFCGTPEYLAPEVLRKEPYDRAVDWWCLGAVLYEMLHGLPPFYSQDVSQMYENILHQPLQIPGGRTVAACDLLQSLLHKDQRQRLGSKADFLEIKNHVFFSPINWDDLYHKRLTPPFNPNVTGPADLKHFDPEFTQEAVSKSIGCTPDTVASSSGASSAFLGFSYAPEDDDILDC

[5] = molecular target: T2, Serine/threonine-protein kinase Sgk2 (Homo sapiens); details: at 1 µM
[6] = molecular target: T3, Serine/threonine-protein kinase Sgk3 (Homo sapiens) (UniProt Q96BR1); details: at 0.1 µM
T3 sequence (whole entry): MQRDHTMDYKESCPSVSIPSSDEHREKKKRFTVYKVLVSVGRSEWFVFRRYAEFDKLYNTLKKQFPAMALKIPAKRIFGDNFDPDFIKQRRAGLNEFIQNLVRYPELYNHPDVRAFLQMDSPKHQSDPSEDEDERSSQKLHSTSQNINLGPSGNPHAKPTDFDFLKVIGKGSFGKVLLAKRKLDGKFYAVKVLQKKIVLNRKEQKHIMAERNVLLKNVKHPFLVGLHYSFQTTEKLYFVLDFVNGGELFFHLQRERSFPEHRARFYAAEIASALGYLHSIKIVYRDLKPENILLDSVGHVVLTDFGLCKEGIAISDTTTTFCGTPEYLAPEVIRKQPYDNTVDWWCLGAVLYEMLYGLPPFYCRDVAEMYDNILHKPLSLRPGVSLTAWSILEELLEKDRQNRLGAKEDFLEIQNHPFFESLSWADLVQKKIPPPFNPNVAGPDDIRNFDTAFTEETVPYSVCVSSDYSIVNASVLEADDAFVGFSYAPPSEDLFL

[7] = molecular target: T3, Serine/threonine-protein kinase Sgk3 (Homo sapiens); details: at 1 µM
[8] = molecular target: 5'-AMP-activated protein kinase catalytic subunit alpha-1 (Homo sapiens) (UniProt Q13131); details: at 0.1 µM
[9] = molecular target: 5'-AMP-activated protein kinase catalytic subunit alpha-1 (Homo sapiens) (UniProt Q13131); details: at 1 µM
[10] = molecular target: 5'-AMP-activated protein kinase catalytic subunit alpha-2 (Homo sapiens) (UniProt P54646); details: at 0.1 µM
[11] = molecular target: 5'-AMP-activated protein kinase catalytic subunit alpha-2 (Homo sapiens) (UniProt P54646); details: at 1 µM
[12] = molecular target: T4, NUAK family SNF1-like kinase 1 (Homo sapiens) (UniProt O60285); details: at 0.1 µM
T4 sequence (whole entry): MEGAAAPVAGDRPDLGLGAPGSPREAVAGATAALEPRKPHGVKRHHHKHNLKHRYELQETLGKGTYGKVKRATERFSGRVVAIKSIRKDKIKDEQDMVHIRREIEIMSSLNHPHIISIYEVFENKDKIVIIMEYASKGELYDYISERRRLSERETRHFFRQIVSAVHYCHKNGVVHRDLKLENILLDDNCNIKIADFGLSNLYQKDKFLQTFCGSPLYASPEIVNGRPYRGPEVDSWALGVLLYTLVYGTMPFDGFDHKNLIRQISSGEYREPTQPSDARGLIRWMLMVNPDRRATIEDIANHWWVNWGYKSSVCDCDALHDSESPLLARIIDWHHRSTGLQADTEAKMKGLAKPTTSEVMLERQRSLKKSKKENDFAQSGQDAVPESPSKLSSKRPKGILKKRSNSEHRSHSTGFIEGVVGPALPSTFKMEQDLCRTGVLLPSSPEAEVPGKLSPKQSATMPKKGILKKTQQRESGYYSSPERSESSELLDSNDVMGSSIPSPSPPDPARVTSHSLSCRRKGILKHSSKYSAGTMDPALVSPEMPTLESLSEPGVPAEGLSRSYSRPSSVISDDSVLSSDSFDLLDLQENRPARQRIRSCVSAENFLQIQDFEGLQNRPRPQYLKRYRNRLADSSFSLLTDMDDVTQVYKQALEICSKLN

[13] = molecular target: T4, NUAK family SNF1-like kinase 1 (Homo sapiens); details: at 1 µM
[14] = molecular target: T5, Serine/threonine-protein kinase BRSK1 (Homo sapiens) (UniProt Q8TDC3); details: at 0.1 µM
T5 sequence (whole entry): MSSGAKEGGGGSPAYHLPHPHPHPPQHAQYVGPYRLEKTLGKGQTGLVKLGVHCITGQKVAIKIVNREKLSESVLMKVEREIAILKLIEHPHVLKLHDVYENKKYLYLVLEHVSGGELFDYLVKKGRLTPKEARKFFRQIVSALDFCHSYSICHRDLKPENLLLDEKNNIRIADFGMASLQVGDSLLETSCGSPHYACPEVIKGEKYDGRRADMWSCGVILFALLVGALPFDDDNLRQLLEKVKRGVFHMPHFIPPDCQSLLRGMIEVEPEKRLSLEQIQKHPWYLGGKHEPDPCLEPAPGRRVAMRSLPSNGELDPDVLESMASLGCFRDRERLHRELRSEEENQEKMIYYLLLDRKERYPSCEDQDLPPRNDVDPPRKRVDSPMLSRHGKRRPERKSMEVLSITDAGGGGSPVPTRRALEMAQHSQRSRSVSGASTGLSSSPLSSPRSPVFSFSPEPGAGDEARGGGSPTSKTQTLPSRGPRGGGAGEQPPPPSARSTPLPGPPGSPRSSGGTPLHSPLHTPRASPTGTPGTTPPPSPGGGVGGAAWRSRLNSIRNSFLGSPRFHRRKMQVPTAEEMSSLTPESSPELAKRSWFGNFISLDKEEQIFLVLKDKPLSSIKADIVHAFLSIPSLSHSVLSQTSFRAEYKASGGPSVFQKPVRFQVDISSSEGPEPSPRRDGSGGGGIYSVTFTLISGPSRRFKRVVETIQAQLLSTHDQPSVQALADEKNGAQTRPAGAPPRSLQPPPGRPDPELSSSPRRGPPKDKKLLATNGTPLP

[15] = molecular target: T5, Serine/threonine-protein kinase BRSK1 (Homo sapiens); details: at 1 µM
[16] = molecular target: T6, Serine/threonine-protein kinase BRSK2 (Homo sapiens) (UniProt Q8IWQ3); details: at 0.1 µM
T6 sequence (whole entry): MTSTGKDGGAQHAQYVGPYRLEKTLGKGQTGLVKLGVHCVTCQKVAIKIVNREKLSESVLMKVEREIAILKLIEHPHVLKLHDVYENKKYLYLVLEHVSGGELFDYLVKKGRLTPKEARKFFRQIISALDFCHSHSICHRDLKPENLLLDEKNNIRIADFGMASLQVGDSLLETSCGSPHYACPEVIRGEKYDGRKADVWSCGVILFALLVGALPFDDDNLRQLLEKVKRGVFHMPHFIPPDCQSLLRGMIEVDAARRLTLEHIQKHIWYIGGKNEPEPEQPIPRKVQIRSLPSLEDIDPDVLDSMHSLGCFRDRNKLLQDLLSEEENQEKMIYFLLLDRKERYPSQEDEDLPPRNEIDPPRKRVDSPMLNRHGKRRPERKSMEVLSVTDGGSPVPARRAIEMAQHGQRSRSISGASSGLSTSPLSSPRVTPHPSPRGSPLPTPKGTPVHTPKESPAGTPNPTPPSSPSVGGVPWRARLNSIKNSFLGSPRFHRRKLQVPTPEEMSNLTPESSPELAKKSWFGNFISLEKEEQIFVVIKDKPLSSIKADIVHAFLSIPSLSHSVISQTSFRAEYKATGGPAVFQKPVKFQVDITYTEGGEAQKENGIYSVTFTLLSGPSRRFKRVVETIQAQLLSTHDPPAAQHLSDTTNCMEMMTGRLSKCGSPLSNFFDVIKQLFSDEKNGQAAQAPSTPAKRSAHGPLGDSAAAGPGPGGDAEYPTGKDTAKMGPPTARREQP

[17] = molecular target: T6, Serine/threonine-protein kinase BRSK2 (Homo sapiens); details: at 1 µM
[18] = molecular target: Calcium/calmodulin-dependent protein kinase type 1D (Homo sapiens) (UniProt Q8IU85); details: at 0.1 µM
[19] = molecular target: Calcium/calmodulin-dependent protein kinase type 1D (Homo sapiens) (UniProt Q8IU85); details: at 1 µM
[20] = molecular target: Calcium/calmodulin-dependent protein kinase type II subunit alpha (Homo sapiens) (UniProt Q9UQM7); details: at 0.1 µM;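 also: reported values are averages (mean inhibition of CAMK2A)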
Calcium/calmodulin-dependent protein kinase type II subunit alpha (Homo sapiens), sequence (Q9UQM7 whole entry): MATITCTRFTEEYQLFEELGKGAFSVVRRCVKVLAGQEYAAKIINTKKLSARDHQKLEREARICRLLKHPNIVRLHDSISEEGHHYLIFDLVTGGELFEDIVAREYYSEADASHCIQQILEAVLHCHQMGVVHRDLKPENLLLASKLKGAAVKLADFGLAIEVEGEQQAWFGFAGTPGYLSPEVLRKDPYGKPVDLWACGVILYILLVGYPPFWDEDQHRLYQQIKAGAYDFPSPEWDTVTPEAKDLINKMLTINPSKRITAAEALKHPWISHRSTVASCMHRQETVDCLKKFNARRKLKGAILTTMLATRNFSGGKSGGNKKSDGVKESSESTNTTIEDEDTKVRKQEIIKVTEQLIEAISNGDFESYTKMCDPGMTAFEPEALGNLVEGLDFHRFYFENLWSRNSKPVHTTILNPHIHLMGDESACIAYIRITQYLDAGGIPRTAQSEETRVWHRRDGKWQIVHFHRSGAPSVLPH

5'-AMP-activated protein kinase catalytic subunit alpha-1 (Homo sapiens), sequence (Q13131 whole entry, looked up): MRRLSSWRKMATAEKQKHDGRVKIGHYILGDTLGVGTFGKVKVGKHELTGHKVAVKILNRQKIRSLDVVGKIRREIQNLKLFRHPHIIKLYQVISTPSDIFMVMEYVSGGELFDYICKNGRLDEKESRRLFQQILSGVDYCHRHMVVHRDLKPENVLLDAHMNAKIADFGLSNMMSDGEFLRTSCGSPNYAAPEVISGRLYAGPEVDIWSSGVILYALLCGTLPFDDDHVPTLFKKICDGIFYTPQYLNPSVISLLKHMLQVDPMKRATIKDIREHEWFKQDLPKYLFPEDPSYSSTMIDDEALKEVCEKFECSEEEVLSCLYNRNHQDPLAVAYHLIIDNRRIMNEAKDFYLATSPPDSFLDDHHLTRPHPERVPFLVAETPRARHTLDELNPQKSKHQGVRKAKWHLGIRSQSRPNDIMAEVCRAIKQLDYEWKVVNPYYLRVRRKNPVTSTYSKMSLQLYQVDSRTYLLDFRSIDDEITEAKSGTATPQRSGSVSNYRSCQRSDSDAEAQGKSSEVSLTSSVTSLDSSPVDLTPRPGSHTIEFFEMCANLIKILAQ
5'-AMP-activated protein kinase catalytic subunit alpha-2 (Homo sapiens), sequence (P54646 whole entry, looked up): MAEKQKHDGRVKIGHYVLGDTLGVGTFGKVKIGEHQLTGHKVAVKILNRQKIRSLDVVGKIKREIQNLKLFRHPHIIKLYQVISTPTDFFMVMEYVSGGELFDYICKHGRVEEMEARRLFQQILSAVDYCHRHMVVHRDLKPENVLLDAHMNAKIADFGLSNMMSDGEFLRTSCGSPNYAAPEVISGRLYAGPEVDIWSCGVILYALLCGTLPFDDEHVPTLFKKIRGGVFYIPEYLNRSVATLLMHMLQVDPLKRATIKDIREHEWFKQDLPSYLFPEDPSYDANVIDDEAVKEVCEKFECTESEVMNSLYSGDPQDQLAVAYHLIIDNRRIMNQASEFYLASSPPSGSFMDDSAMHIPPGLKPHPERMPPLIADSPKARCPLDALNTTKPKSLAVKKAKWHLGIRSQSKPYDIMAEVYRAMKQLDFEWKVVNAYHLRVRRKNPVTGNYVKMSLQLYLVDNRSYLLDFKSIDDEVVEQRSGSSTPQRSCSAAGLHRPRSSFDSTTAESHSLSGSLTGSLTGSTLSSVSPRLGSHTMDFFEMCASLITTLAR
Ribosomal protein S6 kinase alpha-6 (Homo sapiens), sequence (Q9UK32 whole entry): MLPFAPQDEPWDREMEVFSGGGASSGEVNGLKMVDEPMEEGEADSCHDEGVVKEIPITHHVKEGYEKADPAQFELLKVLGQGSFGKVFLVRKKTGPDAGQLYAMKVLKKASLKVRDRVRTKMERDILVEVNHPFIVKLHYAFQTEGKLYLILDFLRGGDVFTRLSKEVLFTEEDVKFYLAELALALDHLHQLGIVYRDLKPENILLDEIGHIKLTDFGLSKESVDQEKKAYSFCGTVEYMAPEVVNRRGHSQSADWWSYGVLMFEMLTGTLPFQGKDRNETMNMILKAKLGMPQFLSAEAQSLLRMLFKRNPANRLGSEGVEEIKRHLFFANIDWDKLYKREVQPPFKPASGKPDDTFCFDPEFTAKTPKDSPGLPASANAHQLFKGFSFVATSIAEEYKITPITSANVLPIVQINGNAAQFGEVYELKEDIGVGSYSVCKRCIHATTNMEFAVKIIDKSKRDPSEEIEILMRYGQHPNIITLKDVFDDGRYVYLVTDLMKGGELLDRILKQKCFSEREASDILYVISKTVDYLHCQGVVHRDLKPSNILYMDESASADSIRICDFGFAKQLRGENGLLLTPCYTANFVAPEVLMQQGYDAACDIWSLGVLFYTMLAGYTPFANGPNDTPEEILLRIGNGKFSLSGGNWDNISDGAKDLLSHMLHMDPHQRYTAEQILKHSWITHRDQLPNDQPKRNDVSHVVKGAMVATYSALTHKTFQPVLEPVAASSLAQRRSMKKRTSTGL
Calcium/calmodulin-dependent protein kinase type 1D (Homo sapiens), sequence (Q8IU85 whole entry, looked up): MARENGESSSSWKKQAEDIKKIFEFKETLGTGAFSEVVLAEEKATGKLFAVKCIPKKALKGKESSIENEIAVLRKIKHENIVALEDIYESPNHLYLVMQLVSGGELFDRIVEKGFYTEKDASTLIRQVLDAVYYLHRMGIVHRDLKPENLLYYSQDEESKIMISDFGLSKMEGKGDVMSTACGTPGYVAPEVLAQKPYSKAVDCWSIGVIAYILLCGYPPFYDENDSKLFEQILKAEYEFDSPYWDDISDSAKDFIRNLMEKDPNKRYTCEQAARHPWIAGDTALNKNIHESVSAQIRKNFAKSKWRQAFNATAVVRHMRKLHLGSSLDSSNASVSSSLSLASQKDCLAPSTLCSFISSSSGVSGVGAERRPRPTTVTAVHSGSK

## CS(=O)(=O)Nc1ccc(-c2cc(-c3ccccc3)cc(C(N)=O)c2N)cc1
[1]
  inhibition: 0.06%
[2]
  inhibition: 0.87%
[3]
  inhibition: 2.29%
[4]
  inhibition: 9.08%
[5]
  inhibition: 0.51%
[6]
  inhibition: 0.13%
[7]
  inhibition: 2.54%
[8]
  inhibition: 0.7%
[9]
  inhibition: 1.42%
[10]
  inhibition: 5.24%
[11]
  inhibition: 1.49%
[12]
  inhibition: -2.25%
[13]
  inhibition: 1.62%
[14]
  inhibition: -0.36%
[15]
  inhibition: -0.05%
[16]
  inhibition: 0.92%
[17]
  inhibition: 2.21%
[18]
  inhibition: -0.99%
[19]
  inhibition: -0.47%
[20]
  inhibition: -1.51%

## NS(=O)(=O)c1ccc(N/N=C2\C(=O)Nc3cccc(CCc4ccncc4)c32)cc1
[1]
  inhibition: 7.42%
[2]
  inhibition: 1.76%
[3]
  inhibition: 1.65%
[4]
  inhibition: 3.09%
[5]
  inhibition: -0.79%
[6]
  inhibition: -1.13%
[7]
  inhibition: -0.92%
[8]
  inhibition: 4.83%
[9]
  inhibition: 8.26%
[10]
  inhibition: 3.2%
[11]
  inhibition: 11.6%
[12]
  inhibition: 47.4%
[13]
  inhibition: 62.5%
[14]
  inhibition: 1.52%
[15]
  inhibition: 7.67%
[16]
  inhibition: 3.33%
[17]
  inhibition: 15.8%
[18]
  inhibition: 0.4%
[19]
  inhibition: 1.14%
[20]
  inhibition: -1.5%

## Nc1nccc(-c2c(-c3ccc(F)cc3)ncn2C2CCNCC2)n1
[1]
  inhibition: 4.21% and 1.38%
[2]
  inhibition: 0.06% and 1.23%
[3]
  inhibition: 2.06% and 1.69%
[4]
  inhibition: -3% and 1.37%
[5]
  inhibition: 0.49% and 1.29%
[6]
  inhibition: -1.13% and 1.78%
[7]
  inhibition: -2.95% and -0.32%
[8]
  inhibition: -1.82% and 0.38%
[9]
  inhibition: 0.26% and 0.1%
[10]
  inhibition: -1.29% and 1.97%
[11]
  inhibition: -2.2% and 1.34%
[12]
  inhibition: 3.5% and 3.71%
[13]
  inhibition: 8.02% and 2.99%
[14]
  inhibition: 1.03% and 0.08%
[15]
  inhibition: 5.8% and 0.48%
[16]
  inhibition: 1.95% and 0.03%
[17]
  inhibition: 7.44% and 0.24%
[18]
  inhibition: -0.73% and -0.33%
[19]
  inhibition: 0.76% and -0.11%
[20]
  inhibition: -5.11% and -1.58%
